Rows were chosen to be rich in hits. Some 7.9% of all compounds tested hit in one or more screens of this group.
KB-3-1 cytotox: qHTS assay for MDR1-selective chemotherapeutics: Primary screen using the parental adenocarcinoma cell KB-3-1 | KB-3-1 viability, CellTiter-Glo ATP luminescence, 72 h | Potency, µM (titrated, usually from 46.1 µM), hits mostly cytotoxic | 1.4% of 400,000 active; also: % is scaled to controls: 0 for no effect and ±100 for the full control effect; nearly all actives have a fitted effect of over 60% in size
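Screening of KB-3-1 cells (DMEM, 10% FBS, phenol-red free) ran from lowest to highest compound concentration; after 72 h at 37 °C viability was read luminescently and curves fitted.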
HT1080 IDH1KD tx: qHTS for induction of synthetic lethality in tumor cells producing 2HG: qHTS for the HT-1080-IDH1KD cell line | HT-1080 IDH1 knockdown viability, ATP luminescence, 48 h | Potency, µM (top dose mostly 46.1 µM), for inactives: top-dose activity, negative = toxicity, actives largely listed as cytotoxic | 2% of 360,000 active;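 also: 0% = DMSO wells and -100% = cell-free medium wells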
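IDH1KD HT-1080 cells, 750/well, RPMI + 5% FBS; compound pinned after 2 h settling; 48 h, 37 °C; CellTiter-Glo luminescence; % activity normalised to DMSO and no-cell wells; curves fitted, classed by r2 and efficacy.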
MCF10A rerep: A quantitative high throughput screen for small molecules that induce DNA re-replication in MCF 10a normal breast cells | MCF 10A DNA re-replication, Hoechst nuclear intensity, 48 h | Potency, µM (top dose mostly 46.1 µM), without a hit: at the top dose activity, positive = re-replication, hits mostly activators | 2.9% of 350,000 active | AID 624296, 2012; also: % of control where 0% means no effect; nearly all actives have a fitted effect of over 50% in size
HT1080NT lethal: qHTS for induction of synthetic lethality in tumor cells producing 2HG: qHTS for the HT-1080-NT fibrosarcoma cell line | 1.6% of 360,000 active | HT-1080-NT fibrosarcoma viability, CellTiter-Glo ATP luminescence, 48 h | Potency, µM (highest dose often 46.1 µM), for the others: at the highest dose activity, negative = less viability, usual class: cytotoxic | AID 686970, 2013;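 also: NT is the 2HG producing partner of a matched IDH1 knockdown line; 0% = DMSO-treated cells and -100% = media-only wells without cells; nearly all actives have a fitted effect of over 55% in size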
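Viability of the 2HG-overproducing fibrosarcoma line after 48 hours of compound exposure at 37 degrees C was determined by luminescence with CellTiter-Glo, and concentration-effect curves were then fitted and categorized.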
KB-V1 MDR tox: qHTS assay for MDR1-selective chemotherapeutics: Primary screen using the drug-selected MDR subline cells KB-V1; KB-V1 MDR cells viability, CellTiter-Glo, 72 h; Potency, µM (top dose mostly 46.1 µM), hits mostly cytotoxic; 3.4% of 400,000 active; also: % is scaled to controls: 0 for no effect and ±100 for the full control effect; nearly all actives have a fitted effect of over 60% in size
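Cytotoxicity toward P-gp-expressing KB-V1 cells was determined as loss of CellTiter-Glo luminescence after 72 h at 37 degrees C. Compounds were tested in quantitative HTS format across a concentration range, with curves fitted to normalized data.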
SW480 rereplic: A quantitative high throughput screen for small molecules that induce DNA re-replication in SW480 colon adenocarcinoma cells; SW480 DNA re-replication, Hoechst DNA content imaging, 48 h; Potency, µM (top dose mostly 46.1 µM), without a hit: top-dose re-replication activation, usual class: activators; 1.8% of 340,000 active; AID 624297, 2012; also: % of control where 0% means no effect; nearly all actives have a fitted effect of over 55% in size
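Per well, 250 cells were exposed to pinned compound for 48 hr. Nuclear DNA was visualised with Hoechst (40 min, 37 C) and total object intensity recorded by fluorescence scanning.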
Starred values were filed as active, the others as inactive; i = inactive; ? = inconclusive; . = not tested or not shown; ! = not confirmed by another sample. Calls follow the shape of the dose curve; as a rule, active = well fitted curve in the direction sought with a large enough effect; inconclusive = small, poorly fitted or top-dose-only effect, or another doubt; inactive = no such curve, though single readings can be large; an effect the other way counts as inactive or inconclusive. Potency is read from the fitted curve at half-maximal effect.

SMILES | KB-3-1 cytotox | HT1080 IDH1KD tx | MCF10A rerep | HT1080NT lethal | KB-V1 MDR tox | SW480 rereplic
OCC1(CCOc2ccccc2)CCN(C2Cc3ccccc3C2)CC1 | i | -8% | 18µM* | -7% | i | 0%
CCOC(=O)C(=O)NNc1ccccc1C | i | 2% | ? | 0% | i | -5%
O=c1[nH]c(=O)n(Cc2ccco2)c2c1C(C(F)(F)F)(C(F)(F)F)N=C(CCC1CCCCC1)N2 | i | -6% | 2% | 0% | i | 3%
O=C(CC1C(=O)N(c2ccccc2)C(=O)N1CCc1cccs1)Nc1ccc(Cl)cc1 (stereo not given) | i | . | . | . | i | .
COC(=O)C(C)Sc1nc2c(cnn2-c2ccc(F)cc2)c(=O)[nH]1 (stereo not given) | i | 13% | -4% | 0% | i | -11%
COC(=O)c1ccc(C(=O)OC)c(NC(=S)N2CCC(C)CC2)c1 | i | 8% | -62% | 8% | 16µM* | ?
Cc1cc(C)c(S(=O)(=O)N2CCCCC2CCNC(=O)C(=O)NCc2cccnc2)c(C)c1 (stereo not given) | i | 8% | 5% | 0% | 8.2µM* | -6%
Cc1ccc(SCC(=O)Nc2cccc(NC(=O)c3ccco3)c2)cc1 | i | -3% | ? | 5% | 16µM* | -8%
COCCn1c(=NC(=O)CSCC(=O)NC2CCCCC2)sc2cc(OC)ccc21 | ? | -2% | 14% | -2% | 2.9µM* | 5%
COc1ccc(-c2noc(C3CCCN(C(=O)c4ccccc4OC)C3)n2)cc1OC (stereo not given) | i | -23% | -16% | -3% | i | 13%
CCOc1ccccc1N(CC(=O)NCCOC)C(=O)CCC(=O)Nc1ccccn1 | i | 4% | -21% | 25% | i | -10%
CCCOc1c(OC)cccc1C1CC(=O)Nc2cc3c(cc21)OCCO3 (stereo not given) | ? | ? | 5.8µM* | ? | ? | ?
Cc1ccc(C(=O)N/C(=C/c2ccc(-c3ccc([N+](=O)[O-])cc3)o2)C(=O)NCCCN(C)C)cc1 | i | ? | ? | 23µM* | i | 23µM*
CCc1nc2c(OCC(=O)C(C)(C)C)cccn2c1N(C=O)Cc1ccc(OC)cc1 | i | 8% | . | 9% | i | .
Cc1ccc(CS(=O)(=O)c2ncc(Cl)c(C(=O)Nc3nnc(C(C)C)s3)n2)cc1 | ? | 9.2µM* | ? | 21µM* | ? | 6%
COc1ccc(F)cc1S(=O)(=O)n1cnc2ccccc21 | i | -7% | 2% | -7% | i | -14%
COc1ccc(-n2nc(C(=O)NCC(=O)Nc3cc(OC)c(OC)c(OC)c3)c3ccccc3c2=O)cc1Cl | i | -24% | 23µM* | -22% | i | 6%
O=C(O)COc1ccc2c(c1)O/C(=C\c1ccco1)C2=O | i | 9% | -1% | 4% | ? | -6%
Cc1ccc(-c2cc([C@H]3[C@@H]4C=CCC[C@@]4(C)C(=O)N3Cc3ccccc3)ccc2F)cc1 | ? | ? | 5% | -17% | i | ?
COc1ccc(OCC(=O)N/N=C/c2ccc(O[C@@H]3O[C@H](CO)[C@@H](O)[C@H](O)[C@H]3O)cc2)cc1 | 3.7µM* | 1.6µM* | 5% | ? | i | 0%
CC(C)OCCCNCc1cccs1 | i | 9% | -5% | 7% | i | -12%
C=CCc1ccc(OCC(O)CN2CCN(c3ccccc3OC)CC2)c(OC)c1 (stereo not given) | i | -23% | 23% | -12% | i | ?
CSc1ccc(C(=O)C2CCCN(S(=O)(=O)N(C)C)C2)cc1 (stereo not given) | ? | -7% | -2% | -6% | 21µM* | -2%
COc1cc(/C=C/c2ccc3cccc(O)c3n2)cc(Cl)c1OC | ? | ? | 15µM* | ? | ? | 4.6µM*
COc1ccccc1N1CC(C)C(=O)NC1=S (stereo not given) | i | 0% | 0% | 10% | i | -2%
SMILES | KB-3-1 cytotox | HT1080 IDH1KD tx | MCF10A rerep | HT1080NT lethal | KB-V1 MDR tox | SW480 rereplic
Cc1ccc(NC(=O)CSc2nc3ccccc3c(=O)n2CCCN2CCCCC2)cc1Cl | i | ? | 23µM* | 23µM* | ? | -3%
COc1ccc(C(=O)/C=C/c2cccs2)c(OC(=O)c2cccc([N+](=O)[O-])c2)c1 | 7.3µM* | -2% | ? | -1% | i | 25%
CCCCNC(=O)CSc1nc2ccccc2n1S(=O)(=O)c1ccc(Br)cc1 | i | 18% | -41% | 21% | i | 2%
CCN(CC(=O)Nc1c(F)cccc1F)C(=O)c1cccc(S(=O)(=O)N2CCCCCC2)c1 | i | -1% | 0% | -3% | i | -8%
O=c1c2ccccc2sn1-c1nccs1 | i | ? | 16µM* | ? | i | ?
COc1ccc(N=C2SC(CC(=O)Nc3ccc(OC)cc3OC)C(=O)N2C)cc1 (stereo not given) | i | -3% | 12% | 7% | 18µM* | 0%
Cc1cccc(NC(=O)c2ccc(Cn3cc(C(F)(F)F)ccc3=O)cc2)c1 | i | -5% | 22% | -4% | 16µM* | -2%
COc1ccc(/C=C/C(=O)c2ccc(C(=O)/C=C/c3ccc(OC)c(OC)c3)cc2)cc1OC | ? | 0% | 6.5µM* | -10% | i | 8.2µM*
COc1ccc(-n2cc(CN(C)CCO)c(-c3cccc(F)c3)n2)cc1 | i | 0% | -3% | 0% | i | -6%
COc1cc(Cl)c(CN2CCC(CCC(=O)NC3CC3)CC2)cc1OC | i | -3% | 0.58µM* | 0% | i | -46%
O=C(NCc1ccccc1)C(c1ccc(F)cc1)N1CCN(c2ccccc2F)CC1 (stereo not given) | i | ? | . | ? | i | .
Nc1[nH]c(N=NC(=O)c2ccccc2O)c2ccccc12 | ? | -26% | ? | -5% | 21µM* | ?
Cc1[nH]c2ccccc2c1C(c1ccccn1)N1CCCC1 (stereo not given) | i | 6% | 14% | 8% | i | -6%
O=C(/C=C/c1cccnc1)/C=C/c1cccnc1 | 2.6µM* | 3.3µM* | ? | 4.1µM* | i | ?
C/C(=N\O)C(=O)OC1CC(C)CCC1C(C)C (stereo not given) | i | -25% | ? | -22% | i | 4%
CCOC(=O)c1c(C)[nH]c(C(=O)/C(C#N)=C/c2ccc(OC(F)F)c(OC)c2)c1C | i | 6% | 16% | 0% | ? | -3%

Source: PubChem BioAssay
